Bioassay records (PubChem)
HDAC3 inhib = HDAC3 deacetylase inhibitors, primary screen, biochemical, fluorescence, cell-free homogeneous. Histone deacetylase 3 (Homo sapiens), O15379. hit rate 0.15% among 320,000. recombinant HDAC3, fluorogenic peptide/trypsin coupled. inhibition, % at 8.3 µM. AID 2718, 2010; in the data active = inhibition above about 26%, passing the limit was not always enough; inconclusive = no clear call, values can overlap the other calls
PHOSPHO1 block = PubChem AID 1565; inhibition, % at 13.3 µM; hit rate 1.1% among 290,000; recombinant PHOSPHO1, absorbance phosphatase assay; Phosphoethanolamine/phosphocholine phosphatase (Homo sapiens), Q8TCT1; in the data active = inhibition above about 60%
CHT inh = inhibitors of human choline transporter CHT. CHT-expressing cells, membrane potential dye, choline response; hits give low values. B-score at 10 µM. hit rate 0.86% among 310,000. AID 488975, 2010;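 active = B-score over 3 SD under the library average, and starting fluorescence ratio not unusually high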;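 also: choline stimulus applied at its EC90 after an EC20 pre-addition; B-score computed on integrated fluorescence ratio after choline addition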
Target sequence (Q9GZV3 whole entry, looked up): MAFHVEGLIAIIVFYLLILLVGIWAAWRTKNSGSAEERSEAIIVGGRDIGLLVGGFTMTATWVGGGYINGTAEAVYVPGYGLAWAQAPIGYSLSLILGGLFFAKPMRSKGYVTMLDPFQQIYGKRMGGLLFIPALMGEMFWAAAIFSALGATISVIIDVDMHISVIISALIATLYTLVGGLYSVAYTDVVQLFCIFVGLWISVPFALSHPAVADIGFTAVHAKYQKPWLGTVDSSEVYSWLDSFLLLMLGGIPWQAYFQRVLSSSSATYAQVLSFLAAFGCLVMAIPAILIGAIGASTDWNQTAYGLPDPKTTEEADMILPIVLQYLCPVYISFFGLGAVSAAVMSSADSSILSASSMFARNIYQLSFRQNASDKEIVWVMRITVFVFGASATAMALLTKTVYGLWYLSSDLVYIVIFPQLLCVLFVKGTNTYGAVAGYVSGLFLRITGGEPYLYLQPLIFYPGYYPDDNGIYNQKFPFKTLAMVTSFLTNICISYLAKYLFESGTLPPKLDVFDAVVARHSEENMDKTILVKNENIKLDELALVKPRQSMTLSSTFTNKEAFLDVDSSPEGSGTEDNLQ
TMEM16A inh = TMEM16A chloride channel inhibitors, primary screen, cell-based, HTS; Anoctamin-1 (Mus musculus), Q8BHY3; HEK293 TMEM16A/YFP iodide influx fluorescence, ionomycin; normalized B-score (activity score, 25-100; higher = stronger inhibition) at 10 µM; hit rate 1.2% among 310,000;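 active = ratio plate-corrected score three or more library SD toward inhibition, starting fluorescence score within five deviations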;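 also: score derived from kinetic fluorescence span divided by baseline fluorescence per well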
CHT allo act = CHT positive allosteric modulators, primary screen, cell-based, membrane potential dye, choline EC20; CHT-expressing cells; hits give high values; LV-AA mutant CHT in HEK293 cells; AID 488977, 2010; hit rate 0.49% among 310,000; B-score at 10 µM; High affinity choline transporter 1 (Homo sapiens), Q9GZV3;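 active = initial fluorescence not abnormally high and integrated response B-score, plate-corrected, over 3 SD above library mean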
TMEM16A act = TMEM16A chloride channel activators or potentiators, primary screen, cell-based, HTS; HEK293 TMEM16A/YFP-H148Q/I152L, iodide quench fluorescence; hits give low values; B-score at 10 µM; AID 623877, 2012; hit rate 0.3% among 340,000; Anoctamin-1 (Mus musculus), Q8BHY3;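 active = fluorescence-ratio B-score plate-corrected deviation score at least 3 library SD below zero, with starting fluorescence score within 5 deviations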;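 also: channel opened by trigger with iodide after compound preincubation; score built on the fluorescence ratio of max minus min over baseline; more negative score means more quench and so TMEM16A activation or potentiation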
CHT inh conf = CHT inhibitors, confirmation, cell-based, membrane potential dye, duplicate; shares compounds with CHT inh; CHT-expressing cells, choline membrane potential dye; LV-to-AA substituted CHT, HEK293 cells; CHT activity remaining % of control (hits give low values), % at 10 µM; hit rate 70% among 2,400;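 active = choline transporter activity left, mean of duplicates at 10 µM, below buffer-only control mean minus 3 SD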;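 also: depolarization triggered by choline at its EC90 following an EC20 pre-addition; 0% = hemicholinium-3 full block and 100% = buffer-only control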
HEK293 CHT ctr = membrane potential effects in parental HEK293, counter-screen for CHT inhibitor project, cell-based, membrane potential dye; hit rate 4% among 2,400; shares compounds with CHT inh; membrane potential ratio readout (active if shifted either direction beyond buffer ±3SD; no single direction) at 10 µM; choline response; active = decrease or increase beyond buffer ±3SD; AID 493222, 2011;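 also: parental cells lack the transporter so any hit is non-specific; ratio is peak minus trough fluorescence over baseline after EC90 choline challenge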
The depositor's hits bear a star; i = inactive; ? = inconclusive; nt = no result shown. An excerpt weighted towards active compounds, which were near 3.2% of everything screened.

SMILES | HDAC3 inhib | PHOSPHO1 block | CHT inh | TMEM16A inh | CHT allo act | TMEM16A act | CHT inh conf | HEK293 CHT ctr
O=C(Cn1cnc2sc3c(c2c1=O)CCCC3)NCC(=O)Nc1c(F)cc(F)cc1Br | 1.6 | 48.8 | i | i | i | i | nt | nt
O=C(CCN1C(=O)/C(=C\c2cccc(Br)c2)SC1=S)NCCCN1CCOCC1 | 6.7 | 43.0 | -5.6* | i | i | i | 69.0%* | i
Cc1cccc(NC2=C(NCCO)C(=O)c3ccccc3C2=O)c1 | -2.9 | -11.3 | -7.71* | i | i | i | 45.4%* | 2.52*
Nn1c(-c2ccccc2)nc2cc(Cl)ccc2c1=O | -5.5 | 18.7 | -7.24* | i | i | i | i | i
Cc1cccc(NC(=S)NNC(=O)c2ccc(O)cc2O)c1C | -1.9 | -1.3 | i | i | i | i | nt | nt
NC(N)=Nc1nc(CCN2C(=O)c3ccccc3C2=O)cs1 | 0.1 | -9.4 | -6.28* | i | i | i | 30.3%* | i
CC(C)(C)NC(=O)CSc1ncnc2c1nnn2Cc1ccccc1Cl | 5.4 | 15.5 | -6.73* | i | i | i | i | i
COc1ccccc1C(=O)NC(CCSC)C(=O)N1CCC(Cc2ccccc2)CC1 (centres undefined) | 5.8 | nt | i | i | i | i | nt | nt
Cc1cc([N+](=O)[O-])cnc1NC(C)c1ccccc1 (centres undefined) | 3.1 | 36.3 | i | i | i | i | nt | nt
CN1CCN(C(=O)CCN2C(=O)/C(=C/c3cccc(Br)c3)SC2=S)CC1 | -2.3 | 0.4 | -5.2* | i | i | i | 70.4%* | i
COc1ccc(S(=O)(=O)N2CCC(CN3C(=O)c4cccc5cccc(c45)C3=O)CC2)cc1 | 2.4 | -6.8 | i | i | i | i | nt | nt
CC(CC1C(C#N)=C(N)SC(N)=C1C#N)c1ccccc1 (centres undefined) | 5.3 | 37.0 | -5.35* | 100* | i | i | i | i
C/C(=N/NC(=O)CNC(=O)c1cccnc1)c1ccc(Cl)cc1 | 4.9 | -2.4 | i | i | i | i | nt | nt
Cc1ccc(-c2nnc3n2N=C(c2ccc(Br)cc2)CS3)cc1 | 2.5 | 37.0 | i | i | i | i | nt | nt
C=CCNC(=O)c1ccc(C2SCC(=O)N2Cc2ccccc2)cc1 (centres undefined) | 8.7 | 42.9 | -6.97* | i | i | i | 70.0%* | i
Cc1ccc2c(c1)N(S(=O)(=O)c1ccc(CN3C(=O)c4cccnc4C3=O)s1)CCO2 | 0.0 | 26.1 | -5.21* | i | i | i | 69.2%* | i
C[C@@H](C(=O)Nc1cc(C(F)(F)F)ccc1N1CCOCC1)N1C(=O)C2CC=CCC2C1=O (some centres undefined) | nt | nt | nt | nt | nt | i | nt | nt
O=C(O)c1ccccc1NSc1ccccc1[N+](=O)[O-] | 6.3 | -8.8 | -5.41* | i | i | i | 62.2%* | i
COc1ccccc1OCc1ccc(C(=O)NCc2cccnc2)o1 | 7.7 | 15.9 | i | i | i | i | nt | nt
O=C(CN1CCCCC1)Nc1ccc(NC(=O)c2ccccc2Cl)cc1Cl | 5.7 | -12.2 | i | i | i | i | nt | nt
O=C(NCCN1CCN(C(=O)c2ccccc2Cl)CC1)C(=O)NCc1ccccc1 | 3.4 | 50.8 | i | i | i | i | nt | nt
CNC(=O)N1CCC(C(=O)c2c(C)c(C)c(C)c(C)c2C)CC1 | 2.1 | 31.6 | i | i | i | i | nt | nt
CC1(C(=O)N2CCC(CC3CC(c4ccc(Cl)cc4)=NO3)(C(=O)NCC3CCCCC3)CC2)CC1 (centres undefined) | 5.0 | -7.3 | -5.18* | i | i | i | 71.4%* | i
O=[N+]([O-])c1cc([N+](=O)[O-])c2cccnc2c1Oc1ccccc1O | 9.0 | -4.5 | -6.96* | i | i | i | 45.1%* | i
O=C(NNS(=O)(=O)c1ccc([N+](=O)[O-])cc1)c1ccc2ccccc2c1O | 9.3 | 7.5 | -4.98* | i | i | i | 41.7%* | i
SMILES | HDAC3 inhib | PHOSPHO1 block | CHT inh | TMEM16A inh | CHT allo act | TMEM16A act | CHT inh conf | HEK293 CHT ctr
Cn1c(N2CCOCC2)c(/C=N/OC(=O)c2ccc(F)cc2)c2ccccc21 | 6.0 | 5.5 | -7.36* | i | i | i | 44.4%* | i
CC(=O)c1cccc(NC(=O)c2ccoc2C)c1 | -0.2 | 45.4 | i | i | i | i | nt | nt
O=C(NCC(=O)N1CCN(S(=O)(=O)c2ccc3c(c2)OCCO3)CC1)c1ccccc1F | -3.9 | nt | nt | nt | nt | i | nt | nt
CC(Oc1ccc(Cl)cc1)C(=O)NNC(=S)NC(=O)c1ccco1 (centres undefined) | 6.2 | 31.4 | -6.46* | i | i | i | 58.5%* | i
CCOC(=O)C1(Cc2ccc(OC)cc2)CCN(C(=O)c2cncs2)CC1 | -4.5 | 32.5 | -7.06* | i | i | i | i | i
CCCc1ccc(S(=O)(=O)N2CCN(Cc3ccco3)CC2)cc1 | -12.0 | nt | i | i | i | i | nt | nt
CCOC(=O)c1c(NC(=O)CSc2ncn[nH]2)sc(C)c1C | 12.0 | 3.6 | -6.72* | i | i | i | i | i
O=C(CCN1C(=O)/C(=C\c2ccccc2)SC1=S)N1CCOCC1 | 0.6 | 35.7 | i | i | i | i | nt | nt
O=C(Nc1nccs1)C1CCN(S(=O)(=O)c2c(Cl)cccc2Cl)CC1 | -9.8 | -3.7 | -5.88* | i | i | i | i | i
COc1ccc(CN(CC2CCC(C(=O)O)CC2)C(=S)Nc2cc(C)cc(C)c2)cc1 (centres undefined) | 0.6 | -0.7 | i | i | i | i | nt | nt
Cc1ccccc1-n1c(SCc2c(C)noc2C)nnc1-c1ccncc1 | -0.5 | 13.8 | i | i | i | i | nt | nt
CC(C)c1nc(NCC2CCCO2)c(C#N)c2c1COC(C)(C)C2 (centres undefined) | -19.1 | -2.2 | i | i | i | i | nt | nt
CC(/C=C1\SC(=S)N(CC(=O)O)C1=O)=C\c1ccccc1 | nt | 35.7 | -6.03* | i | i | i | 40.4%* | i
